From PubChem BioAssay
A3G deaminase – blocks human APOBEC3G single-stranded DNA deamination; inhibition, % at 20 µM; 0.28% of 330,000 active; recombinant A3G, ssDNA deamination FAM/TAMRA fluorescence; Q9HC16;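 active = inhibition of at least 40% at 20 µM, with no more than 30% in the related APOBEC3A deaminase screen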;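 also: plate controls were DMSO wells with A3G for no effect and wells lacking A3G enzyme for full effect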
Target sequence (Q9HC16 whole entry, looked up): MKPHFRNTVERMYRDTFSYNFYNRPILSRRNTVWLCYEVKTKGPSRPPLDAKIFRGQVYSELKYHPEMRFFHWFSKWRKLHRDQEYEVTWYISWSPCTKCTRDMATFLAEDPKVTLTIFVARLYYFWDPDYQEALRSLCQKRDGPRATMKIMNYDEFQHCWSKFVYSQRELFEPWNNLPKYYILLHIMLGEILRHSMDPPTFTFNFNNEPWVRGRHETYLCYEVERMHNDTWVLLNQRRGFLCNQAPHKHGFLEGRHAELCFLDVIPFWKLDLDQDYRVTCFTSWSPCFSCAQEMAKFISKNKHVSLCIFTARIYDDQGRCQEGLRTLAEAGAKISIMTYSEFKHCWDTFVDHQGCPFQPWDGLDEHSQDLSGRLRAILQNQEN
Yeast superoxide – yeast age-related superoxide inhibition as caloric restriction mimetic; S. cerevisiae aged cells, superoxide DHE fluorescence; stronger effect = lower value; superoxide response (% of plate mean), % at 10 µM; 0.18% of 330,000 active;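 active = superoxide response under a set limit, about three screen SD below normal, cut at about 65% in these data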;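 also: yeast aged for seven days with compound at 30 °C before DHE staining; 100% = average MFI of all compound-treated wells on the plate with controls excluded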
ALR inh – human ALR oxidase inhibition via reduced H2O2; P55789; purified ALR, DTT oxidation, H2O2 HRP-luminol luminescence; inhibition, % (test concentration not listed); 3.8% of 290,000 active; AID 485317;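 active = mean replicate inhibition above about 79%, with every replicate also reaching it, limit read from the data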
Target sequence (P55789 whole entry, looked up): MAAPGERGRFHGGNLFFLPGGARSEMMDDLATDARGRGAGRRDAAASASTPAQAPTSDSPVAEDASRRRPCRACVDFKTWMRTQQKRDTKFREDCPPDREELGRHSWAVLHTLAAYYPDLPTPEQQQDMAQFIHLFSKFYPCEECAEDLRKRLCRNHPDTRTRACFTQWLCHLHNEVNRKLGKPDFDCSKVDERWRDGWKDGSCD
NRP1-CendR mod – NRP-1/CendR interaction modulation; O14786; FAM-RPARPAR peptide binding to NRP-1, fluorescence polarization; inhibition, % at 25 µM; 0.85% of 360,000 active;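 active = inhibition or corrected inhibition above about 18%, plus a signal ratio from 0.5 to 1.5, limit read from the data, passing the limit was not always enough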
M18AAP inhibitor – blocks P. falciparum M18 aspartyl aminopeptidase | inhibition, % at 7.35 µM | recombinant PfM18AAP, H-Glu-NHMec fluorogenic cleavage | 1.2% of 290,000 active | AID 1822;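 active = inhibition above the campaign mean inhibition over all tested compounds plus 3 SD, cut at about 28% in these data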;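 also: 0% = plate median of test compound wells and 100% = 2 mM ZnCl2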
A3A deaminase – inhibitors of human APOBEC3A DNA deaminase | P31941 | recombinant A3A, FAM/TAMRA ssDNA deamination fluorescence | inhibition, % at 20 µM | 0.41% of 330,000 active | AID 493011;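 active = at least 40% inhibition at 20 µM here, with at most 30% in a related deaminase screen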;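 also: plate controls were A3A with DMSO for no effect and wells lacking A3A enzyme for full effect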
* marks the source's active call; other numbers are inactive results. In the library only some 5.2% were active in any assay of this set; here they are far more common.

COCC(C)n1c(C)cc(C(=O)CSc2ccc(NC(C)=O)cc2)c1C (stereo not given) was read as A3G deaminase -8, Yeast superoxide 100, ALR inh 98*, NRP1-CendR mod -4, M18AAP inhibitor 24 and A3A deaminase -3.
For COc1cc(/C=C2/C(=O)NN(c3ccc(Cl)c(Cl)c3)C2=O)cc([N+](=O)[O-])c1O the results were Yeast superoxide 107, ALR inh 98*, NRP1-CendR mod -83 and M18AAP inhibitor 14.
CC(=O)Nc1ccc(NC(=S)NC(=O)/C=C/c2ccco2)cc1 was read as A3G deaminase 1, Yeast superoxide 110, ALR inh 0, NRP1-CendR mod -40, M18AAP inhibitor 8 and A3A deaminase 1.
`CCN(CC(=O)NCc1cccs1)C(=O)c1ccc(S(=O)(=O)N(C)c2ccccc2)cc1` gave A3G deaminase -3, Yeast superoxide 115, ALR inh 10, NRP1-CendR mod 21* and A3A deaminase 1.
CCCNS(=O)(=O)c1ccc(OCC(=O)Nc2ccc3c(c2)OCCO3)cc1 was read as A3G deaminase -3, Yeast superoxide 92, ALR inh -5, NRP1-CendR mod 16, M18AAP inhibitor -2 and A3A deaminase -9.
COc1ccc(/C=N/NC(=O)c2ccc(CSc3nc(C)cc(C)n3)cc2)c(OC)c1OC was read as A3G deaminase -6, Yeast superoxide 88, NRP1-CendR mod -2, M18AAP inhibitor 1 and A3A deaminase -2.
`CC1CCCCN1CCCNC(=O)c1nn(C)c2c1CS(=O)(=O)c1ccccc1-2` (stereo not given) gave A3G deaminase -6, Yeast superoxide 101, ALR inh 2, NRP1-CendR mod 7, M18AAP inhibitor -5 and A3A deaminase -4.
For Clc1ccc(C2[C@H]3CN(Cc4cccnc4)[C@H](c4ccccc4)C34CC2(c2ccccc2)C4)cn1 (stereo not given in full) the results were A3G deaminase -9, Yeast superoxide 94, ALR inh -1 and A3A deaminase -4.
`CC(C)n1c(=S)[nH]c2scc(-c3cccs3)c2c1=O` gave A3G deaminase 16, Yeast superoxide 120, ALR inh 90*, NRP1-CendR mod -10, M18AAP inhibitor 7 and A3A deaminase 21.
O=C(N/N=C/c1ccc(OC2CSC2)cc1)c1ccccc1 was read as A3G deaminase -7, Yeast superoxide 87, ALR inh -25, NRP1-CendR mod 0, M18AAP inhibitor 0 and A3A deaminase -5.
Screening CCOc1ccc(N2C(=O)C(Cl)=C(Nc3ccccc3O)C2=O)cc1 returned A3G deaminase -9, Yeast superoxide 89, ALR inh 57, NRP1-CendR mod -68, M18AAP inhibitor 33* and A3A deaminase -9.
For Cc1ccc(O)c(C2=NCCNC(C(F)(F)C(F)F)=C2)c1 the results were A3G deaminase -8, Yeast superoxide 99, ALR inh 99*, NRP1-CendR mod -1, M18AAP inhibitor -5 and A3A deaminase -6.
For O=C1c2ccccc2C(=O)C1(O)O the results were A3G deaminase -3, Yeast superoxide 108, ALR inh -46 and A3A deaminase 0.
`O=C1c2ccccc2NC(c2ccccc2)N1/N=C/c1ccccc1` (stereo not given) gave A3G deaminase -4, Yeast superoxide 102, ALR inh 4, NRP1-CendR mod 2, M18AAP inhibitor -7 and A3A deaminase 0.
`O=C(NC1CCCCC1)Oc1cc2oc(=O)sc2cc1Br` gave A3G deaminase -3, Yeast superoxide 86, ALR inh 71, NRP1-CendR mod 2, M18AAP inhibitor 31* and A3A deaminase -1.
Screening CCO[C@H]1OC(C(=O)O)=C[C@@H](c2csc3ccccc23)[C@@H]1CCCO returned A3G deaminase -12, Yeast superoxide 109, ALR inh 5, NRP1-CendR mod 9, M18AAP inhibitor 7 and A3A deaminase -1.
`CCOc1ccc(CCNC(=O)c2ccc(CS(=O)Cc3ccccc3Cl)o2)cc1` (stereo not given) gave A3G deaminase -4, Yeast superoxide 89, ALR inh 98*, NRP1-CendR mod 4, M18AAP inhibitor -7 and A3A deaminase -2.
Screening O=C(Nc1ccccc1)Nc1cccc(Cl)c1Cl returned A3G deaminase -7, Yeast superoxide 103, NRP1-CendR mod 5, M18AAP inhibitor 0 and A3A deaminase -2.
COc1cccc(CC(=O)Nc2cc(S(=O)(=O)N3CCCCC3)ccc2C)c1 was read as A3G deaminase -7, Yeast superoxide 100, ALR inh 11, NRP1-CendR mod 5 and A3A deaminase 0.
Screening CN(C)/C=N/c1sc2c(c1C#N)CCCCC2 returned A3G deaminase -3, Yeast superoxide 103, ALR inh 59, NRP1-CendR mod 4, M18AAP inhibitor 6 and A3A deaminase -1.
For CC1(C)CC(=O)C2=C(C1)N(Cc1ccco1)C(=O)C2(NC(=O)c1ccc(Cl)cc1Cl)C(F)(F)F (stereo not given) the results were A3G deaminase -4, Yeast superoxide 102, ALR inh 98*, NRP1-CendR mod 2, M18AAP inhibitor 0 and A3A deaminase 1.
For CCCNC(=O)Nc1ccc(C(F)(F)F)cc1 the results were A3G deaminase -2, Yeast superoxide 106, ALR inh -4, NRP1-CendR mod 1, M18AAP inhibitor 4 and A3A deaminase 1.
`COc1ccccc1Nc1c2c(nc3ccc(N)cc13)CCCC2` gave A3G deaminase -3, Yeast superoxide 98, ALR inh 99*, NRP1-CendR mod 1, M18AAP inhibitor -4 and A3A deaminase -2.
For Cc1cc(OC(=O)CNC(=O)OC(C)(C)C)c2c(C)cc(=O)oc2c1 the results were A3G deaminase -7, Yeast superoxide 101, ALR inh 91*, NRP1-CendR mod -12, M18AAP inhibitor -2 and A3A deaminase -5.
`Cc1ccc(F)cc1NC(=O)CSCc1nc2sc(C)c(C)c2c(=O)[nH]1` gave A3G deaminase 3, Yeast superoxide 96, ALR inh 97*, NRP1-CendR mod -3 and A3A deaminase -1.
Screening Cc1cc(C(=O)NN=C2CCCCC2)c2ccccc2n1 returned Yeast superoxide 85, ALR inh 84*, NRP1-CendR mod -12 and M18AAP inhibitor -1.
For CCn1c(C)nc2cc(C(=O)NNS(=O)(=O)c3ccc(C)c(C)c3)ccc21 the results were A3G deaminase -3, Yeast superoxide 90, ALR inh 81*, NRP1-CendR mod 4, M18AAP inhibitor 8 and A3A deaminase -1.
